Measured values taken from PubChem BioAssay (NCATS).
Values joined by “and” are separate entries in the source; they are usually repeats but may differ in a detail not shown here. Equal values may be shown once. Records with an inconclusive call do not appear. Active and inactive are the calls of the source. Unless noted, calls come from the whole dose curve; as a rule, active = well fitted curve in the direction sought with a large enough effect; inconclusive = small, poorly fitted or top-dose-only effect, or another doubt; inactive = no such curve, though single readings can be large; an effect the other way counts as inactive or inconclusive.

Columns and labels:
[1] = Cell Viability - N2a (AID 540); details: N2a mouse neuroblastoma cell viability; activity change, negative = cytotoxicity: at 92.2 µM (top of the series);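 note: plate controls were DMSO alone for no effect and tamoxifen control for full effect; nearly all actives have a fitted effect of over 45% in size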
In short: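 CellTiter-Glo ATP luminescence, read 20 min after reagent at room temperature, reported viability following 40 h compound treatment at 37 °C. N2a mouse neuroblastoma cells seeded 1500/well; Hill equation gave AC50.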

[2] = Cell Viability - NIH 3T3 (AID 541); details: NIH 3T3 cell viability, qHTS; activity change, negative = cytotoxicity: at 92.2 µM (top of the series);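 note: plate controls were DMSO alone for no effect and tamoxifen positive control for full effect; nearly all actives have a fitted effect of over 25% in size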
In short: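 Intracellular ATP (CellTiter-Glo luminescence, 20 min at room temperature) measured after 40 hr compound exposure at 37 °C of 1000 NIH 3T3 mouse fibroblasts/well in complete medium; AC50 derived by Hill-equation modelling of qHTS concentration-response curves.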

[3] = Cell Viability - HUV-EC-C (AID 542); details: HUV-EC-C endothelial cell viability, qHTS; series mostly up to 92.2 µM; note: % is set by controls: 0 for no effect and ±100 for the full control effect; nearly all actives have a fitted effect of over 35% in size
In short: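 CellTiter-Glo luminescence measured ATP loss in HUV-EC-C cells (1000/well) after 40 hr compound exposure at 37 °C, in complete culture medium. Concentration-response data were Hill-fitted to give AC50.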

[4] = Cell Viability - H-4-II-E (AID 543); details: H-4-II-E rat hepatoma viability; series mostly up to 92.2 µM; note: % is set by controls: 0 for no effect and ±100 for the full control effect; nearly all actives have a fitted effect of over 35% in size
In short: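 CellTiter-Glo luminescence (intracellular ATP) measured after 40 h compound exposure at 37 °C in H-4-II-E rat hepatoma cells seeded at 1500/well. Values are AC50s fitted with the standard Hill equation.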

[5] = Cell Viability - SH-SY5Y (AID 544); details: SH-SY5Y neuroblastoma cell viability; series mostly up to 92.2 µM; note: nearly all actives have a fitted effect of over 55% in size
In short: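 Cytotoxicity measured via ATP-dependent luciferase luminescence (CellTiter-Glo) following 40 h, 37 °C exposure of 1500 SH-SY5Y cells per well. Concentration-response data were fitted with the standard Hill equation to give AC50.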

[6] = Cell Viability - Renal Proximal Tubule (AID 545); details: renal proximal tubule cells viability, primary cells of rat origin; at 91.7 µM (top of the series); note: nearly all actives have a fitted effect of over 40% in size
In short: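 In this qHTS format, normal rat kidney-derived proximal tubule cells in complete culture medium receive compound titrations, then sit 40 hours at 37 °C before luciferase-based ATP quantitation; potency is reported as AC50 from concentration-response curves.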

[7] = Cell Viability - Mesenchymal (AID 546); details: mesenchymal cells viability, qHTS; activity change, negative = cytotoxicity: at 91.7 µM (top of the series);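 note: cells exposed to compound for 40 hours before reading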
In short: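 CellTiter-Glo luminescence (intracellular ATP, 20 min room temperature) after 40 hr compound exposure at 37 °C of 1000 glomerulus-derived human kidney mesenchymal cells/well; AC50 values obtained by fitting qHTS concentration-response data to the Hill equation.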

[8] = Cellular Toxicity (caspase-3) HepG2 (AID 654); details: HepG2 caspase-3 activation, luminescence, 0% = DMSO only, 100% = tamoxifen; series mostly up to 92.2 µM;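 note: cells exposed to compound for 16 hours before reading; 0% = DMSO alone and 100% = caspase signal from 100 µM tamoxifen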
In short: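 Caspase 3/7 activation is measured as a luminescence increase (aminoluciferin substrate) after 16 h compound exposure of human hepatocarcinoma HepG2 cells. AC50 values are Hill fits, scaled between DMSO baseline and 100 uM tamoxifen stimulation.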

[9] = Cellular Toxicity (caspase-3) Jurkat (AID 655); details: Jurkat caspase-3 activation, luminescence, DMSO = 0%, tamoxifen = 100%; at 92.2 µM (top of the series);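 note: cells exposed to compound for 16 h at 37 °C before reading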
In short: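 qHTS in human Jurkat T-cell leukemia line: 16 hr compound treatment at 37 °C, caspase-3/7 activity measured by Caspase-Glo luminescence. AC50 derived from Hill equation.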

[10] = Cellular Toxicity (caspase-3) HUV-EC-C (AID 656); details: HUV-EC-C cells, caspase-3 activation (apoptosis), vehicle = 0, 100 µM tamoxifen = 100%; series mostly up to 92.2 µM
In short: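 Concentration-dependent caspase 3/7 induction was assessed in HUV-EC-C cells exposed for 16 hours. Data scaled between DMSO and tamoxifen (100 uM) controls.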

[11] = Cellular Toxicity (caspase-3) SHSY5Y (AID 657); details: SH-SY5Y caspase-3 activation, DMSO zero, 10 µM staurosporine = 100%; series mostly up to 91.7 µM;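 note: cells exposed to compound for 16 hours at 37 °C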
In short: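 Readout: caspase-cleaved peptide-aminoluciferin substrate driving luciferase light in SH-SY5Y neuroblastoma cells after 16 h treatment. Response normalized to DMSO and 10 uM staurosporine controls.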

[12] = Cellular Toxicity (caspase-3) BJ (AID 658); details: BJ fibroblasts, luminescence, normalized: DMSO 0%, staurosporine 100%; series mostly up to 91.7 µM
In short: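 Caspase-Glo 3/7 luminescence, read 1 hr after reagent at room temperature, in normal BJ fibroblasts exposed 16 hours at 37 °C. AC50 values from Hill-equation concentration-response, scaled between DMSO basal and 10 uM staurosporine as 100%.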

[13] = Cellular Toxicity (caspase-3) MRC-5 (AID 659); details: MRC-5 cells, luminescence, normalized: DMSO 0%, 10 µM staurosporine 100%; series mostly up to 91.7 µM
In short: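 Luminescent Caspase-Glo 3/7 read-out (1 h, room temperature) after a 16 h, 37 °C compound exposure of MRC-5 lung fibroblasts at 1500 cells/well. Concentration-response AC50 from Hill equation; 0% DMSO, 100% 10 uM staurosporine.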

[14] = Cellular Toxicity (caspase-3) Mesangial (AID 660); details: mesangial cells, normalized: DMSO 0%, 100 µM tamoxifen 100%; series mostly up to 91.7 µM;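 note: combined caspase 3 and 7 activity read by Caspase-Glo luminescence; cells exposed to compound for 16 h before the caspase read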
In short: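 Caspase 3/7 activation measured by Caspase-Glo 3/7 luminescence (20 min, room temperature) following 16 h exposure of mesangial cells (1000/well); AC50 from Hill-equation fit, normalized to DMSO and 100 uM tamoxifen.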

[15] = biological target: Glucocorticoid receptor (Homo sapiens) (UniProt P04150); experiment: qHTS assay for small molecule antagonists of glucocorticoid receptor signaling (AID 588533; active = well fitted inhibition curve with a large enough effect in the signal ratio, with a control signal flat, not every such curve was filed as active; the % refers to the signal ratio;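 note: cells stimulated with 2 nM dexamethasone as agonist; % is set by controls: 0 for no effect and ±100 for the full control effect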); details: HeLa MMTV-bla, GRE beta-lactamase ratio, antagonist mode, 18 h; series mostly up to 76.8 µM
In short: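 Antagonist-mode qHTS: compound titrations added to GRE-bla HeLa cells, then dexamethasone 2 nM final; 18 h, 37 C. CCF4 FRET fluorescence normalized to dexamethasone and DMSO; IC50 from Hill fit.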

[16] = biological target: Thyroid hormone receptor beta (Homo sapiens) (UniProt P10828); experiment: qHTS assay for small molecule antagonists of thyroid hormone receptor beta signaling (AID 588547; active = well fitted inhibition curve with a large enough effect in the signal ratio, with a control signal flat, not every such curve was filed as active; the % refers to the signal ratio;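 note: cells stimulated with 0.4 nM T3 agonist during compound exposure; % is set by controls: 0 for no effect and ±100 for the full control effect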); details: TR-UAS-bla HEK293, beta-lactamase ratio, antagonist mode, 18 h
In short: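 Inhibition of T3-driven (0.4nM final) beta-lactamase reporter activity was measured over 0.59 nM to 92 uM compound after 18 h at 37 C. The cells were GripTite HEK293 TR-UAS-bla in charcoal/dextran-stripped serum, with CCF4 ratio read-out and IC50 from Hill fits.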

[17] = qHTS assay for small molecule disruptors of the mitochondrial membrane potential - 1 hr assay (AID 651754; calls by dose curve; note: % is set by controls: 0 for no effect and ±100 for the full control effect; nearly all actives have a fitted effect of over 35% in size); details: series mostly up to 92.2 µM
In short: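 Mitochondrial potential in living HepG2 cells after 1 hr compound treatment at 37C was read with Mito-MPS dye added for a further 30 min. Red aggregate and green monomer fluorescence were measured; loss of potential leaves dye as cytoplasmic monomers.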

[18] = qHTS assay for small molecule disruptors of the mitochondrial membrane potential - 5 hr assay (AID 651755; calls by dose curve; note: % is set by controls: 0 for no effect and ±100 for the full control effect; nearly all actives have a fitted effect of over 40% in size); details: JC-1-type ratio dye; series mostly up to 92.2 µM
In short: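 Membrane-potential dye readout: red aggregate (540 ex/590 em) versus green monomer (490 ex/535 em) fluorescence after 30 min dye loading, following 5 hr compound exposure at 37C of overnight-plated HepG2 cells.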

[19] = qHTS assay for environmental chemicals that activate the Aryl hydrocarbon Receptor (AhR) signaling pathway (AID 651777); details: 1A2-DRE human hepatoma cells, luciferase, 24 h; activation: active compounds read high; note: % of control where 0% means no effect; nearly all actives have a fitted effect of over 15% in size
In short: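 Human hepatoma 1A2-DRE cells, stably carrying a dioxin response element and CYP1A2 promoter driving luciferase, were exposed to compounds for 24 hr at 37 C and 5% CO2. Luciferase signal was then read after 30 min One-Glo at room temperature.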

[20] = biological target: Nuclear receptor ROR-gamma (Homo sapiens) (UniProt P51449); experiment: qHTS assay for small molecule antagonists of the retinoid-related orphan receptor gamma (ROR-gamma) signaling pathway (AID 651802); details: ROR-gamma antagonist cell reporter assay; series mostly up to 92.2 µM;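 note: CHO cells with doxycycline-induced ROR-gamma expression; luciferase reporter luminescence driven by ROR response element; % is set by controls: 0 for no effect and ±100 for the full control effect; nearly all actives have a fitted effect of over 60% in size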
In short: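 Luminescence (One-Glo, 30 min RT) measured 16 h after compound addition and doxycycline induction at 37C. Reporter: RORE-luciferase under TET-inducible ROR-gamma in CHO cells.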

Thyroid hormone receptor beta (Homo sapiens), sequence (P10828 whole entry, looked up): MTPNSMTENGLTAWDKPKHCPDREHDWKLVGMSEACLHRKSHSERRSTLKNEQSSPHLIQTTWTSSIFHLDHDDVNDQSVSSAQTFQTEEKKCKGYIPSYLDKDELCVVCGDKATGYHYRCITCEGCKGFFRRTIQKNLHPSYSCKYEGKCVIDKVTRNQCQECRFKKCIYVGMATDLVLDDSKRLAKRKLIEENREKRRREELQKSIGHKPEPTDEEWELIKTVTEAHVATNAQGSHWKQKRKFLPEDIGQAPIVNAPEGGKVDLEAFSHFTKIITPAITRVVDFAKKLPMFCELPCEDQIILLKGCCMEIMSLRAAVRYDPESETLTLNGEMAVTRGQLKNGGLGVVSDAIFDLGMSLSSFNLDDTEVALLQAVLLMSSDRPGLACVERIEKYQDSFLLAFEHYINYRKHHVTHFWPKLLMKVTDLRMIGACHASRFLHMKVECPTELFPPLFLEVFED
Glucocorticoid receptor (Homo sapiens), sequence (P04150 whole entry, looked up): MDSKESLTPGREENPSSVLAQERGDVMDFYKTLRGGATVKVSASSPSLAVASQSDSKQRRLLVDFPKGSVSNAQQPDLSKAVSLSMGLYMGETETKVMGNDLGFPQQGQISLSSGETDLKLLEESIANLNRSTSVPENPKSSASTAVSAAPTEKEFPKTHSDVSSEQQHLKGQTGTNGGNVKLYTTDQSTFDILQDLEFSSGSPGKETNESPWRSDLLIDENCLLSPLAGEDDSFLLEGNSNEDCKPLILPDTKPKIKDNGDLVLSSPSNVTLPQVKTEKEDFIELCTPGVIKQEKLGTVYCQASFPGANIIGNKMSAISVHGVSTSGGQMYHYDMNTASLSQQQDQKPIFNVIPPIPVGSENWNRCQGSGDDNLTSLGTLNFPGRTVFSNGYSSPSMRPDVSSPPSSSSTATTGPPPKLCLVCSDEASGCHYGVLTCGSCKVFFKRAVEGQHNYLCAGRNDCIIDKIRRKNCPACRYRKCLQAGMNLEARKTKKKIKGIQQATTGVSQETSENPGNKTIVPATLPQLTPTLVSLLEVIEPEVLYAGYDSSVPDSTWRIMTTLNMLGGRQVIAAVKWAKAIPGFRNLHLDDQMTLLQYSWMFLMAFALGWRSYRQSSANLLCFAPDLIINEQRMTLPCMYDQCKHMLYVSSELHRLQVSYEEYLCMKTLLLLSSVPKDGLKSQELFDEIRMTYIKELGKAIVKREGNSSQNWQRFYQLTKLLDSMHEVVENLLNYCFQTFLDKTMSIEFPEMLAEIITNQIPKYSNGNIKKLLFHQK
Nuclear receptor ROR-gamma (Homo sapiens), sequence (P51449 whole entry, looked up): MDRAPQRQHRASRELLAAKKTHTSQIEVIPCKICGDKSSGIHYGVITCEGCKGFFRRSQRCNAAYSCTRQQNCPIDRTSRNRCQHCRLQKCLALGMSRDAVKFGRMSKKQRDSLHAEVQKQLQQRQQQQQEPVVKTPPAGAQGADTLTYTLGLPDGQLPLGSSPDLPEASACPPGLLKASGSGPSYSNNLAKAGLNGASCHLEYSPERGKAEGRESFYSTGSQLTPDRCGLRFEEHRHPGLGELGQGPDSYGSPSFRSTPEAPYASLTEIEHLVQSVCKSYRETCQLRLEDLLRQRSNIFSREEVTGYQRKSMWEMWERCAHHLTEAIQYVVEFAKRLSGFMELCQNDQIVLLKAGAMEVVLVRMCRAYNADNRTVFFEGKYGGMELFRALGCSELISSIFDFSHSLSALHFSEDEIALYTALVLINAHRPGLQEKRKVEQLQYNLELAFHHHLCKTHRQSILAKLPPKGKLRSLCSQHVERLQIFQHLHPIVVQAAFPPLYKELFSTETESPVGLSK

CC12CCC(CC1=O)C2(C)C (stereo not given)
inactive: activity change, negative = cytotoxicity [1] -9.82% | Potency [2] | outcome [3] | Potency [4] | Potency [5] | activity change, negative = cytotoxicity [6] -5.29% | activity change, negative = cytotoxicity [7] -11.1% | outcome [8] | caspase-3 activation [9] -3.1% | outcome [10] | outcome [11] | outcome [12] | outcome [13] | outcome [14] | Potency [15] | activity change % (negative = inhibition) [16] 8% and 6.78% | Potency [17] | Potency [18] | activation [19] -0.66% and 0.506% | Potency [20]

CCCCCCCCOC(=O)c1cc(O)c(O)c(O)c1
inactive: activation [19] 0.999%

O=C(/C=C/c1ccc(O)c(O)c1)O[C@@H](C(=O)O)[C@@H](OC(=O)/C=C/c1ccc(O)c(O)c1)C(=O)O
inactive: activity change, negative = cytotoxicity [1] -0.47% | Potency [2] | outcome [3] | Potency [4] | Potency [5] | activity change, negative = cytotoxicity [6] -5.23% | activity change, negative = cytotoxicity [7] 11% | outcome [8] | caspase-3 activation [9] 1.83% | outcome [10] | outcome [11] | outcome [12] | outcome [13] | outcome [14] | Potency [15] | activity change % (negative = inhibition) [16] -11.2% | Potency [17] | Potency [18] | Potency [20]
